This is a sample that favours compounds with a hit; in the whole collection about 1.4% have one here.
ERK EGF block – inhibitors of EGF-stimulated ERK signaling pathway. HEK293-V1b, EGF-stimulated phospho-ERK AlphaScreen. Potency, µM (highest dose often 11.5 µM), most hits filed as inhibitors. hit rate 0.41% among 130,000. AID 1454; further: nearly all actives have a fitted effect of over 55% in size
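Stably V1b-transfected HEK293 cells; 30 min compound, then EGF 25 nM final for 5 min at 37C; 10 min lysis; phospho-ERK by AlphaScreen after 5 hr beads at room temperature.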
HTT aggregate – inhibitors of mutant huntingtin aggregate formation in PC12 cells. PC12 HttQ103-GFP aggregates, Acumen cytometry, 40 h. Potency, µM (highest dose often 46.1 µM), hits mostly inhibitors. hit rate 1.1% among 220,000. AID 1688; further: nearly all actives have a fitted effect of over 60% in size
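Inducible Q103 Huntingtin exon 1–GFP PC12 line, 1500 cells/well in phenol red free DMEM with 5% equine and 5% calf serum. Tebufenozide 100 nM induced expression; compounds titrated; aggregates quantified by cytometry.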
HTT cytoprotect – cytoprotection in Huntington HTT-Q103 PC12 cell model; PC12 HTT-Q103 induced, cytoprotection, ATP luminescence, 40 h; Potency, µM (titrated, usually from 56.4 µM), actives largely listed as activators; hit rate 0.14% among 230,000; further: nearly all actives have a fitted effect of over 45% in size
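Quantitative HTS on tebufenozide-induced (100 nM) PC12 cells expressing HTTQ103 exon 1–GFP; compounds tested as a concentration series; survival measured via cellular ATP.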
A number is an active result; i = inactive; ? = inconclusive; nt = not tested or not shown; [ ] = dose if it differs, or a comment. The call rests on the fitted dose curve; in most records, active means well fitted curve in the direction sought with a large enough effect; inconclusive means small, poorly fitted or top-dose-only effect, or another doubt; inactive means no such curve, though single readings can be large; an effect the other way counts as inactive or inconclusive.

SMILES	ERK EGF block	HTT aggregate	HTT cytoprotect
O=C(O)c1ccc(COc2ccc3ccccc3c2/C=C2/NC(=O)N(Cc3ccc(F)cc3)C2=O)cc1	35µM	i[9.22 µM]	i
O=C1CCCC2CCCCN12 (configuration not stated)	nt	nt	i
CN(C)c1ccc(C(=S)Nc2ccccc2)cc1	i	i	i[10 µM]
CN(NS(=O)(=O)c1ccc(Cl)cc1)c1nc(C(F)(F)F)nc2ccccc12	i	10µM	i
O=C1CCC=C1C(O)CCc1ccccc1 (configuration not stated)	i	nt	i
C/C(N)=C(/C#N)C(=O)CSc1nnc(SCc2ccc(Cl)cc2)s1	nt	11µM	i[10 µM]
COC(=O)c1c(-c2ccccc2)c[nH]c1C	i	22µM	nt
CC(=O)N1C2(C=CC1(C)C(=O)NCc1ccccn1)CCCCC2 (configuration not stated)	i	nt	i
CCc1ccc(/C=C2\Oc3cc(OS(C)(=O)=O)ccc3C2=O)cc1	i	?	i[1.9 µM]
COc1ccc(CNc2ncncc2-c2ccc(N(C)C)cc2)c(OC)c1	nt	nt	i
C[C@H]([C@H](C)N1CC(=O)NC(=O)C1)N1CC(=O)NC(=O)C1	nt	nt	i
COc1cc2c(cc1OC)C(c1ccc(-c3ccc(Cl)c(Cl)c3)o1)=NCC2	nt	8.9µM	i[10 µM]
CS(=O)(=O)Nc1cccc(-c2cncnc2NCc2cccs2)c1	i	nt	i
O=c1c2ccccc2nc2n1C(CSCc1ccc(Cl)cc1)CS2 (configuration not stated)	nt	11µM	i[10 µM]
O=C(Nc1ccc(Oc2ccccc2)cc1)C1CCN(c2c3c(nc4ncnn24)CCC3)CC1	nt	8.9µM	i
COc1cccc(NC(=S)/C(=C(\[O-])c2cc(C)n(-c3ccccc3F)c2C)[n+]2ccc(N(C)C)cc2)c1	i	13µM	i
COc1ncc2nc(-c3cc(F)cc(F)c3)c(=O)n(C)c2n1	nt	nt	i
COCCN1C(=O)/C(=C/c2ccc(N3CCCC3)cc2C)SC1=S	22µM	i[9.22 µM]	i[10 µM]
Clc1ccc(CN(Cc2ccccc2)C(c2cccs2)c2nnnn2C2CCCC2)cc1 (configuration not stated)	nt	i	i
O=C(NCc1ccco1)c1ccccc1NS(=O)(=O)c1ccc(Cl)s1	nt	18µM	i
Cc1ccc(C(=O)Nc2cc(C(C)C)c(O)c(C(C)C)c2)cc1	i	10µM	nt
Cc1cc(C(=O)N/N=C/c2cc(Br)ccc2OC(=O)c2ccc(Br)cc2)n[nH]1	i	10µM	i[10 µM]
COc1ccc(-c2cc(=O)oc3cc(OC(=O)C4CCCCC4)c(Cl)cc23)cc1	i	0.28µM	i[10 µM]
COc1ccc(CNC(=O)C(c2ccncc2)N(C(=O)Cc2cccs2)c2ccccc2)cc1 (configuration not stated)	i	i	i[10 µM]
Cc1ccc2cc(C3C(C#N)=C(N)Oc4c3ccc3cccnc43)c(=O)[nH]c2c1 (configuration not stated)	nt	2.5µM	i
SMILES	ERK EGF block	HTT aggregate	HTT cytoprotect
OCc1ccccn1	nt	i	?
O=C(Cn1nnc2ccccc2c1=O)N1CCCc2ccccc21	nt	i	i
CCN1C(=O)[C@H]2[C@H]3[C@H](O)[C@H](O)C/C(=N/OC[C@@H](O)COCc4ccco4)[C@H]3CC[C@@H]2C1=O	nt	nt	i[10 µM]
O=C(Nc1cccnc1)c1ccccc1O	nt	i	i
CC(C)Cn1c(N)c(C(=O)COC(=O)c2ccc3c(c2)OCCO3)c(=O)n(C)c1=O	nt	?	i
COc1cc(CCNC(C)=O)c(C(=O)/C=C/c2cccc(OC)c2OC)cc1OC	i	nt	?
CC(=O)O[C@H]1CC[C@@]2(C)[C@@H](CC[C@@]3(C)[C@H]2C(=O)C=C2[C@H]4C[C@](C)(C(=O)OCCN5CCCCC5)CC[C@]4(C)CC[C@@]23C)C1(C)C	nt	nt	i
CN(C)c1ccc(-c2nc(NCCc3cnc[nH]3)c3ccccc3n2)cc1	nt	nt	i
O=C(Nc1ccccc1)c1ccccc1NS(=O)(=O)c1ccc(Cl)s1	i	i	i[10 µM]
O=C(Nc1ccc(N2CCN(C(=O)c3ccco3)CC2)c(Cl)c1)c1cc2ccccc2o1	nt	?	i
Cc1ccc(-n2c(O)c(/C=N/NC(=O)C3COc4ccccc4O3)c3ccccc3c2=O)cc1 (configuration not stated)	i	?	nt
CCCn1c(=O)c(C(=O)NCc2ccncc2)c(O)c2ccccc21	nt	i	i
COc1ccccc1N1C[C@@H]2C[C@@H](c3ccco3)N3CCC[C@@]23C1=O	i	7.1µM	i
O=C1C=C(N(CCO)Cc2ccccc2)c2ccccc2C1=O	i	8.91µM	i
Clc1ccc(CN2CCCCCCC2)cc1Cl	nt	i	?
CN(NS(=O)(=O)c1ccccc1)c1nc2ccccc2nc1C(F)(F)F	nt	i	i
O=C(Oc1ccccc1)N1CCC[C@@]2(CCN(c3ccccc3)C2)C1	?	nt	i
CN1CCN(c2ncc3nc(-c4cccc(C#N)c4)c(=O)n(C)c3n2)CC1	nt	nt	i
COc1cc2oc(=O)cc(-c3ccc(-c4ccc(NC(C)=O)cc4)cc3)c2c(OC)c1OC	nt	nt	i
CC(=O)c1cccc(NS(=O)(=O)c2ccc(N/C=C\C(=O)c3ccc(F)cc3)cc2)c1	nt	10µM	i
CC(C)N=C=NC(C)C	nt	nt	i
COc1ccc(Oc2ncc3ncc(=O)n(C)c3n2)cc1	nt	nt	i
COc1cccc(-c2nnc(NC(=O)c3cccc(F)c3)o2)c1	i	i[9.22 µM]	i[10 µM]
CCN1C(=O)CC(N2CCN(c3ccc(C(=O)c4ccccc4)cc3)CC2)C1=O (configuration not stated)	nt	11µM	i
O=C(NCCCNc1ccc(C(F)(F)F)cc1[N+](=O)[O-])c1cc(F)c(F)cc1Cl	nt	?	i
SMILES	ERK EGF block	HTT aggregate	HTT cytoprotect
CN(C)Cc1cc(C(C)(C)C)cc(CN(C)C)c1O	nt	nt	i[10 µM]
CN=c1scc(-c2ccccc2F)n1/N=C/c1ccc[nH]1	i	i	i
COc1cc2oc(=O)c3c4c(cc5ccc(c1CCN(C)C)c2c53)OCO4	i	nt	i
Cc1cc(/C=C2\Sc3ccccc3N2C)cc(C)[n+]1CC1CCCO1 (configuration not stated)	i	2.8µM	i[10 µM]
COC(=O)c1ccc(C(NC(=O)OCc2ccccc2)/C(C)=C/[C@@H](C)C(=O)NCc2cc(F)cc(F)c2)cc1 (some centres not stated)	i	nt	i
CCOc1ccc(Br)cc1S(=O)(=O)NC(=O)c1ccccc1	i	i[9.22 µM]	i[10 µM]
O=C(NC1CCCC1)c1sc(=S)n2c1[nH]c(=O)c1ccccc12	nt	8.9µM	i
Cc1[nH]c(N)nc(=S)c1CCC(=O)O	nt	nt	i[10 µM]
COc1ccc(-c2cn(-c3ccc(Cl)cc3)c3[n+]2CCCCC3)cc1	i	i[9.22 µM]	i[10 µM]
Cn1cccc1C(=O)N1CCC2(CC1)CN(c1ccccn1)C2	i	nt	i
N#CCCn1c(=O)c(-c2cc(F)cc(F)c2)nc2cnc(OCc3ccccc3)nc21	i	nt	i
COC(=O)C/C=C/[C@@H](C)[C@H](OC)c1c(Br)ccc2c1OCO2	i	nt	?
Cc1cccc(NC(=S)NCc2ccc(F)cc2)c1	i	i	nt
Cc1ccc2c(c1)nnn2C1CCN(S(=O)(=O)c2ccc(C(=O)N3C(C)CCCC3C)cc2)CC1 (configuration not stated)	nt	13µM	i
COc1cc2c(cc1OC)C(c1ccc(-c3ccc(Cl)cc3Cl)o1)=NCC2	nt	14µM	i
OCC1OC(c2ccc3c(c2)OCO3)C=CC1Oc1ccc(C2CCCC2)cc1 (configuration not stated)	nt	nt	i[10 µM]
C=CCn1c(SCC#N)nc2ccccc2c1=O	nt	i	i[10 µM]
COc1cc2c(cc1OC)C(c1ccc(-c3ccccc3Cl)o1)=NCC2	nt	?	i
